About 83,000 compounds went through this panel and 20% of them were active in at least one assay; those are over-represented in the sample as a whole.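 Compound tested at a single concentration for 48 hours in 96-well plates; a percent growth value below 10 was scored as active.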 Unmarked numbers belong to inactive results. Activity calls are given as the source filed them.
Key:
Test in all cases: NCI-60 one-dose screen, 48 h (100 = growth as untreated, 0 = no growth, -100 = all killed)
Settings in all cases: 10 µM unless noted
[1] = system: SR leukemia
[2] = system: RPMI-8226 leukemia
[3] = system: OVCAR-8 ovarian
[4] = system: OVCAR-5 ovarian
[5] = system: SK-OV-3 ovarian
[6] = system: IGROV1 ovarian
[7] = system: OVCAR-3 ovarian
[8] = system: HS 578T breast
[9] = system: NCI/ADR-RES ovarian
[10] = system: T-47D breast
[11] = system: MDA-MB-435 melanoma
[12] = system: SW-620 colon
[13] = system: MCF7 breast
[14] = system: HCT-116 colon
[15] = system: HCC-2998 colon
[16] = system: BT-549 breast
[17] = system: KM12 colon
[18] = system: OVCAR-4 ovarian

Row | SMILES | growth [1] | growth [2] | growth [3] | growth [4] | growth [5] | growth [6] | growth [7] | growth [8] | growth [9] | growth [10] | growth [11] | growth [12] | growth [13] | growth [14] | growth [15] | growth [16] | growth [17] | growth [18]
1 | Nc1nc(Nc2ccccc2SSc2ccccc2Nc2nc(N)nc(-c3cccc(Br)c3)n2)nc(-c2cccc(Br)c2)n1 | -44% (active) | 59.6% | 68.4% | 95.5% | 131% | 54.9% | 100% | 74.3% | 21.3% | 62.6% | 93.9% | 98.5% | 69.2% | 47.8% | 120% |  |  | 
2 | O=C(CN1CCN(c2cc(=O)[nH]c3ccc(F)cc23)CC1)Nc1ccc(Cl)cc1 | 84.3% | 104% | 33.3% | 86.2% | 65.1% | 67.1% | 60.5% | 34.6% | 76% | 66.3% | 96% | 93.8% | 58.8% | 57.6% | 92.3% | 47.6% | 91.6% | 
3 | Cc1ccc(NC(=O)c2ccc(CN3CCN(C)CC3)cc2)cc1Oc1ccc(-c2[nH]nc3ncnc(N)c23)cc1 | 80.2% | 75.5% | 99.5% | 101% | 93.7% | 90% | 88.4% | 82.8% | 100% | 81.4% | 86.4% | 80.2% | 35.7% | 81.9% |  | 93% | 56.3% | 
4 | Nc1ncc(-c2ccc3ncnc(N4CCc5cc(F)c(Cl)cc54)c3c2)cn1 | 18% | -14.7% (active) | 33.5% | 19.8% | 20.5% | -11.2% (active) | 13.5% | -12.8% (active) | 38.4% | 13.5% |  | 40.7% | 11.9% | 20.5% | 31.6% |  | 50.6% | 
5 | COc1ccc([C@H]2[C@H](O)C(=O)N2c2cc(OC)c(OC)c(OC)c2)cc1F | 9.35% (active) | 26.9% | -15% (active) | 27.7% |  | 19.2% |  |  | 8.51% (active) | 68.7% | -10.4% (active) | 22.2% | 11% | 0.995% (active) | 10.9% |  | 9.99% (active) | 67.7%
6 | NC(=O)c1cccc(-n2ccc3cc(NC(=O)Nc4ccc(N5CCOCC5)c(C(F)(F)F)c4)ccc32)n1 | -23.5% (active) | -30.7% (active) | 11.6% | 28% | 19.8% | 13.8% | 7.68% (active) | -21.8% (active) | 15.9% | 1.29% (active) | 10.5% | 4.98% (active) | 8.81% (active) | 0.168% (active) | 31.3% | -14.8% (active) | -15.7% (active) | 
7 | C=CCN(C)S(=O)(=O)/N=C1\NC(=O)NC1=C(Cl)Cl | -18.7% (active) | 5.23% (active) | 61.2% | -37.5% (active) | 104% | -37.4% (active) | -84.3% (active) | 80.5% | 72.5% | 55.1% | 34.4% | -61.9% (active) | 11.9% | 1.54% (active) | 40.1% | 89.1% | 7.25% (active) | 
8 | O=C(CSc1nc2ccccc2c(=O)n1-c1ccccc1)Nc1cccc(C(=O)/C=C/c2ccccc2)c1 | 77.5% | 6.02% (active) | 84% | 96.6% |  | 95.4% |  | 92.5% | 96.8% | 76.8% | 93.2% | 90% | 19% | -13.7% (active) | 113% | 112% | 87.5% | 94%
9 | Cc1cc2ncc(-c3cc4ccccc4c(N4CCN(C)CC4)n3)nc2cc1C | -39.9% (active) | -12.2% (active) | 67.9% | 31.9% |  | 42.3% |  | 61.9% | 40.2% | -54% (active) | -87.8% (active) | 1.46% (active) | -65% (active) | -85.7% (active) | -84.2% (active) | 85.9% | -3.53% (active) | 37.6%
10 | CCOc1ccccc1NC1=C(Cl)C(=O)c2nc(C)ccc2C1=O | -12.8% (active) | -35.1% (active) | 0.93% (active) | 40.8% | 85.3% | -57.5% (active) | -98.9% (active) |  | -9.58% (active) | -40% (active) | -85.7% (active) | -66.7% (active) | -59.7% (active) | -79.4% (active) |  | 44.4% | 60.8% | 
11 | COc1cc(-c2ccc3ncnc(NCc4ccccc4)c3c2)cnc1OC | 62.1% | 34.5% | 70.7% | 28.9% | 43.2% | -31.8% (active) | 43.4% | 20% | 68.3% | 2.37% (active) | 77.1% | 74.6% | 27% | 78.1% | 73.2% | 57.2% | 95.2% | 
12 | CCCn1cnc2c(c1=N)C(c1ccc(Cl)cc1)c1sc3c(C)cccc3c1O2 (configuration not stated) | 12.6% | 1.37% (active) | 23.5% | 34.2% | 44.2% | 23.7% | 2.26% (active) | 15.4% | 7.18% (active) | 45.9% |  | 25.8% | 17.4% | 9.34% (active) | 15.3% | 18% | 10.9% | 
13 | CC[C@H](CO)Nc1ccc2ncc(C#Cc3cncc(C(=O)Nc4ccc(CN5CCN(C)CC5)c(C(F)(F)F)c4)c3)n2n1 | -42.9% (active) | -44.8% (active) | -58.1% (active) | -38.1% (active) | -45.6% (active) | -33.1% (active) |  | -43.9% (active) | 54.3% | -69.5% (active) | -91.4% (active) | -50.8% (active) | -73.1% (active) | -94.3% (active) |  | -97.4% (active) | -61.9% (active) | 
14 | CCC(CC)N1C(=O)/C(=c2\sc3n(c2=O)NC2C(N=3)N(CC)C(=O)N2CC)c2ccccc21 (configuration not stated) | 54.5% | 64.7% | 81.6% | 57.3% | 95.7% | 44.7% | 31.5% | 73.1% | 26.3% | 86.1% | 9.51% (active) | 48.2% | 35.8% | 27.9% | 65.9% | 102% | 11.2% | 
15 | C#C[C@]1(O)CC[C@H]2[C@@H]3CC=C4c5sc(-c6ccc7c(c6)OCO7)nc5CC[C@]4(C)[C@H]3CC[C@@]21C | 16.9% | -15.3% (active) | 30.2% | 36.3% |  | 34.8% | -13.2% (active) | -9.35% (active) | 39.2% | 41.5% | -6.66% (active) | 2.53% (active) | -1.98% (active) | -9.63% (active) |  | 26.1% | 14% | 
16 | Cn1cc(CNc2nc3ccc(OC/C(=C/F)CN)cc3o2)ccc1=O | 117% | 110% | 111% | 101% | 109% | 102% | 112% | 103% | 102% | 105% | 104% | 107% | 91.7% | 103% | 99% | 99.8% | 105% | 
17 | Cc1ccc2c(c1)C13C(=C2Br)CCCN1C(=O)c1ccccc13 (configuration not stated) | 47.2% | 80.4% | 99.5% | 96.6% | 96.2% | 88.5% | 94.8% | 94.3% | 88.4% | 86.8% | 54.8% | 93.7% | 74.3% | 96.5% | 113% |  | 91.5% | 
18 | C[C@H](CCC(=O)NCc1ccc(C(=O)Nc2ccccc2N)cc1)[C@H]1CC[C@H]2[C@@H]3[C@@H](O)C[C@@H]4C[C@H](O)CC[C@]4(C)[C@H]3CC[C@]12C | 63.4% | 5.86% (active) |  | 67.8% | 73.7% | 51% | 64.3% | 69.6% | 99.4% | 48% | 60.2% | 56% | 45.7% | 31.2% | 89.5% | 54.1% |  | 65.3%

— PubChem BioAssay (NCI)
